The text below walks through data of PubChem BioAssay AID504621 (Broad Institute, 2011).

The structures appear in SMILES notation. About 970 (0.31%) of roughly 310,000 compounds were called active.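 How the source made its calls: active means every replicate shows inhibition above about 80%, whatever the replicate mean (limit read from the data); inconclusive means mean inhibition reaches the set limit but some replicate falls short; inactive means the rest.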 Many of the other results were omitted from the sample, so actives are more common in it than they were.

A short description of the assay: growth inhibition of PfHsp90-expressing yeast, primary screen, antimalarial PfHsp90 inhibitor project, S. cerevisiae, BacTiter-Glo luminescence, single point, set 2 (AID 504621).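 Further: yeast relying on Plasmodium falciparum Hsp90 in place of its own; 0% = DMSO neutral controls and 100% = 20 µM radicicol positive controls.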 Particulars: BacTiter-Glo ATP, 48 h, at 9.4 µM, active compounds read high, yeast lacking PDR1 and PDR3 efflux regulators.
Take `OCC1(CO)CC2(C1)CC(CO)(CO)C2`: the inhibition was 6.26% (inactive).

Regarding `O=C1/C(=C\c2ccc([N+](=O)[O-])cc2)CS(=O)(=O)C/C1=C/c1ccc([N+](=O)[O-])cc1`, the inhibition was 104% (active).

As for `Cc1cccc(CS(=O)(=O)c2ncc(Cl)c(C(=O)Nc3ccc(F)cc3)n2)c1`, the inhibition is 105% (active). As for `COc1ccc(-c2nc3cc(C)ccn3c2NC2CCCCC2)cc1SC1CCCCC1`, the inhibition is 9.74% (inactive). Then `O=C(OC12CC3CC(CC(C3)C1)C2)c1ccc(NCc2cc(O)ccc2O)cc1`, with 124% (active); and `COc1ccc(CC(=O)NC(C)c2ccc(Cl)c(Cl)c2)cc1S(=O)(=O)N1CCOCC1` (stereo not drawn), with 15.2% (inactive).

As for `O=C(Cc1ccc(Cl)c(Cl)c1)Nc1ccc(SC(F)F)cc1`, the inhibition is 12.6% (inactive). Then `O=C(/C(=C/c1cccc(Cl)c1)c1nc2ccccc2[nH]1)c1ccccc1`, with 86.9% (active); and `CC(C=Cc1ccccc1)=NNS(=O)(=O)c1ccc([N+](=O)[O-])cc1`, with -1.29% (inactive); and `O=C(Nc1cccnc1)c1ccc(Cl)c([N+](=O)[O-])c1`, with 15.1% (inactive).

As to `O=C(/C=C/c1ccc(Cl)c([N+](=O)[O-])c1)c1ccc(O)cc1`, the inhibition was 12.9% (inactive).

With `O=C(NC1=CC(=O)c2ccccc2C1=O)c1ccccc1`, the inhibition was 54.3% (inactive). As for `C[C@@H]1C[C@@H]2O[C@H]2/C=C\C=C\C(=O)Cc2c(Cl)c(O)cc(O)c2C(=O)O1`, the figure is 95% (active); as for `COc1ccc(CCNC(=O)COc2cc(C)cc3oc(=O)c(C)c(C)c23)cc1OC`, -2.49% (inactive); as for `Oc1[nH]c2ccccc2c1N=Nc1c(F)c(F)c(F)c(F)c1F`, -34.3% (inactive). Then `CC[C@@H]1Cc2cc(O)ccc2C2=C1c1ccc(O)cc1C[C@H]2CC`, with 108% (active); and `O=C(NN=Cc1ccccc1O)NN=Cc1ccccc1O`, with 15.3% (inactive); and `COc1ccc(NC(=O)N2CCCC(c3nc(-c4ccc(F)cc4)no3)C2)cc1` (stereo not drawn), with -5.6% (inactive).

For the compound `CC(=O)Oc1ccccc1C1=NN(C(C)=O)C(c2ccccc2)C1` (stereo not drawn), the inhibition was 6.42% (inactive). As to `COc1ccc(/C=C2/CCCc3ccccc3C2=O)cc1`, the inhibition was 17.4% (inactive).

Consider `CC(=NNC(=S)N1CCCCCC1)c1ccccn1`, for which the inhibition is 91.4% (active). For `C/C(=N\Nc1ccc(Cl)nn1)c1ccccc1O`, the inhibition was 2.56% (inactive). As for `CC(C)c1ccc(C=NNc2ccc([N+](=O)[O-])cn2)cc1`, the figure is -14.5% (inactive); as for `Oc1ccc(Br)cc1/C=N/Nc1ccccn1`, 107% (active); as for `COc1cc(/C=N/O)cc(Br)c1OS(=O)(=O)c1ccc(C)cc1`, -10.1% (inactive). As for `COc1ccc(CCC(=O)Nc2ccc(Cl)c(S(=O)(=O)N3CCOCC3)c2)cc1OC`, the figure is -12.1% (inactive); as for `O=C1C=CC(=O)N1c1ccc(N2CCCCC2)cc1`, 109% (active); as for `COc1ccc(-c2ccc3c(c2)[C@@H]2C[C@H](N(C)S(=O)(=O)c4ccccc4)[C@H]([C@H](C)O)C(=O)N2CC3)cc1`, 6.39% (inactive).

With `COc1ccc2c(c1)C(=O)CC(c1ccccc1)O2` (stereo not drawn), the inhibition was -30% (inactive).

`COc1ccc2sc(-c3ccc(N(C)C)cc3)c(-c3ccc4cc[nH]c4c3)c2c1`: the inhibition is -6.56% (inactive). For `O=[N+]([O-])c1ccc(N=NNc2ccc([N+](=O)[O-])cc2)cc1`, the inhibition is -30.4% (inactive).

As for `O=S(=O)(NC1CC1)c1ccc(Cl)cc1`, the inhibition is -7.47% (inactive).

With `O=C(Nc1ccccc1)c1nnsc1S(=O)(=O)c1ccc(Cl)cc1`, the inhibition is 126% (active). Then `O=C(O)c1ccc(NN=CC2=C(N3CCOCC3)/C(=C/c3ccccc3)CC2)cc1`, with -30.6% (inactive). Then `COC(=O)Cn1cc(/C=C/[N+](=O)[O-])c2ccccc21`, with -17% (inactive).

Turning to `O=c1nc2s/c(=C\c3ccco3)c(=O)n2nc1Cc1ccccc1`, the inhibition was 109% (active). Then `CC(=O)Nc1ccc(S(=O)(=O)Nc2ccc(N3CCCCC3)cc2)cc1`, with 26.6% (inactive); and `NS(=O)(=O)c1ccc(CCNC(=O)c2ccc(Cl)c(S(=O)(=O)N3CCCCCC3)c2)cc1`, with -11.9% (inactive); and `O=C(CNC(=O)c1cc(S(=O)(=O)N2CCOCC2)ccc1N1CCCC1)Nc1ccc(F)c(F)c1`, with -6.44% (inactive).

`OCCN1CCN(CCO)C1=S`: the inhibition is 15.3% (inactive). As for `COC(=O)c1ccc(COc2ccc(/C=C/C(=O)c3ccc(OC)c(CSCC(=O)O)c3)cc2OC)cc1`, the figure is 1.15% (inactive); as for `C=CCNC(=S)N1CCN(CCN=Cc2c(C)[nH]n(-c3ccc([N+](=O)[O-])cc3)c2=O)CC1`, -11.1% (inactive). As for `O=C(Nc1nnc(CCOCCOCCc2nnc(NC(=O)c3ccco3)s2)s1)c1ccco1`, the inhibition was 4.41% (inactive). As for `CC[C@]12c3[nH]c4ccc(OC)cc4c3CCN1C(=O)C(CC(=O)NCc1ccco1)C[C@@H]2C(=O)N1CCN(C(=O)C2CC2)CC1` (stereo partly drawn), the figure is 0.556% (inactive). Then `CN(C)CCNC(=O)c1ccc(Cl)c2cc3ccccc3nc12`, with -3.1% (inactive); and `CC(C)Cn1cnc2c(SCc3ccc(Cl)cc3)nc(N)nc21`, with 12.6% (inactive). As to `Cc1cc(NC(=O)C(C)SCC(=O)Nc2cccc(S(=O)(=O)N3CCCCCC3)c2)no1` (stereo not drawn), the inhibition was -41.5% (inactive). As for `O=C1C(Cl)=C(Oc2ccccc2)C(=O)c2ccccc21`, the figure is 104% (active); as for `Cc1ccc(CS(=O)(=O)c2ncc(Cl)c(C(=O)Nc3nnc(C)s3)n2)cc1`, 7.63% (inactive); as for `O=S(=O)(Nc1ccc2ccccc2c1)N1CCCCC1`, 2.41% (inactive). As for `NNc1cccc(C=Cc2ccccc2)cc1=O`, the figure is 17.2% (inactive).

As to `O=S(=O)(Cc1ccc(Cl)cc1Cl)c1ccc(Cl)cc1`, the inhibition was -35.8% (inactive). Then `O=C(C[C@H]1C/C=C\C[C@@H](NC(=O)OCC2c3ccccc3-c3ccccc32)C(=O)O[C@@H](c2ccccc2)CNC1=O)N[C@H](CO)Cc1ccccc1`, with -13.9% (inactive); and `CC1(C)C(=O)CCC2(C)C1=CCC1C2C(=O)CC2(C)C1CCC2(O)C(=O)CO` (stereo not drawn), with 20.2% (inactive). Then `Cc1cccc(C)c1NC(=O)CN(C)C(=O)CCC(=O)c1ccccc1`, with 3.14% (inactive). Then `CC(=O)CCC(=O)c1ccc2ccccc2c1`, with 14.9% (inactive). On to `Cc1cc2c(cc1C)NC1(C[C@H]3CCC(=O)N4CC[C@@H](C1)[C@@H]34)C(=NC(C)(C)CC(C)(C)C)N2` (stereo partly drawn), for which the inhibition is 3.65% (inactive).

Turning to `Cc1ccc(/C=N/NC(=O)c2cc3ccccc3cc2O)o1`, the inhibition is -3.13% (inactive). Then `CCOc1ccc(S(=O)(=O)N2CCN(C(=O)c3oc4ccccc4c3C)CC2)cc1`, with -16.3% (inactive); and `N#CC1=C(N)Oc2cc(N)ccc2C1c1ccccc1` (stereo not drawn), with -6.35% (inactive).

Consider `CC1=C/C(=N\OS(=O)(=O)c2ccccc2)C=CC1=O`, for which the inhibition is 100% (active). For the compound `CCNC(=O)N1CCCC(C(=O)c2ccc(-c3ccccc3)cc2)C1` (stereo not drawn), the inhibition was -1.67% (inactive). Turning to `CC1(C)N=C(N)NC(Nc2ccc(Cl)cc2)=N1`, the inhibition was 7.88% (inactive). As for `COc1ccc(/C=C/C(=O)c2ccc(NS(=O)(=O)c3ccc(C)cc3)cc2)cc1O`, the figure is -4.81% (inactive); as for `O=C1/C(=C\c2ccc(O)cc2)CCC1CNc1ccc(Cl)cc1` (stereo not drawn), 42.3% (inactive); as for `O=[N+]([O-])/C=C/c1ccc2c(ccn2Cc2ccccc2)c1`, 104% (active). As for `O=C(CCNC(=O)c1ccccc1)Nc1nc2ccccc2s1`, the figure is -3.35% (inactive); as for `CC(=O)N(C1=C(Cl)C(=O)c2ccccc2C1=O)c1ccc(C(=O)O)cc1`, 13.4% (inactive). Take `CC(C)N(C(=O)[C@H]1C[C@H](CC(=O)NC(C)(C)C)C(=O)N2CCc3c([nH]c4ccc(Cl)cc34)[C@]12C)C(C)C`: the inhibition is 21.3% (inactive). Then `CN(CC(=O)O)C(=O)c1ccccc1`, with 28.8% (inactive); and `CC(C)OC(=O)c1ccc(NCc2cc(O)ccc2O)cc1Cl`, with 121% (active).

Consider `COC(=O)c1ccc(NCc2cc(O)ccc2O)cc1`, for which the inhibition is 30.3% (inactive). As for `CC1(C)C2CCC1(C)C(OC(=O)c1ccc(O)cc1)C2` (stereo not drawn), the figure is 11.7% (inactive); as for `Cc1cccc(NC(=S)N2CCC(C(=O)c3ccc(F)cc3)CC2)c1`, -3.65% (inactive). Then `Cn1nccc1C(=O)N1CCCC(C(=O)c2ccc(Oc3ccccc3)cc2)C1` (stereo not drawn), with -45.9% (inactive); and `COc1ccc(CNCCCn2cnc3c(OCc4ccccc4)ncnc32)cc1`, with 21.9% (inactive); and `Cc1cc(-c2n[nH]c(=S)n2/N=C/C(Br)=C/c2ccccc2)n[nH]1`, with 109% (active).

For the compound `Cc1cccc(-c2oc3ccc(-c4ccc5c(c4)OCO5)cc3c2C#Cc2cncn2C)c1`, the inhibition is -2.66% (inactive).

Usually inhibition stands for the relative decrease from the control value, in per cent.
